# Laboratory results as given in PubChem BioAssay (NCI).
# About 83,000 compounds went through this panel and 20% of them were active in at least one assay; those are over-represented in the sample as a whole.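 How to read the values: 0–100, growth inhibition (40 = 60% inhibited); 0, no net growth; -100 to 0, cell death (-40 = 40% of starting cells died; -100 = all dead).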 Values without a mark were called inactive. The source made the active and inactive calls. How the source made its calls: active means growth percent below 10; inactive means the rest.
# Legend:
# Test in all cases: NCI-60 one-dose screen, 48 h (100 = growth as untreated, 0 = no growth, -100 = all killed)
# Conditions in all cases: 10 µM unless noted
# HCT-15 colon = tested on: HCT-15 colon
# HT29 colon = tested on: HT29 colon
# SNB-75 CNS = tested on: SNB-75 CNS
# SNB-19 CNS = tested on: SNB-19 CNS
# U251 CNS = tested on: U251 CNS
# PC-3 prostate = tested on: PC-3 prostate
# SK-MEL-5 melanoma = tested on: SK-MEL-5 melanoma
# UACC-62 melanoma = tested on: UACC-62 melanoma
# LOX IMVI melanoma = tested on: LOX IMVI melanoma
# SK-MEL-28 melanoma = tested on: SK-MEL-28 melanoma
# SK-MEL-2 melanoma = tested on: SK-MEL-2 melanoma
# EKVX NSCLC = tested on: EKVX NSCLC
# SN12C renal = tested on: SN12C renal
# UO-31 renal = tested on: UO-31 renal
# TK-10 renal = tested on: TK-10 renal
# ACHN renal = tested on: ACHN renal
# CAKI-1 renal = tested on: CAKI-1 renal
# CCRF-CEM leukemia = tested on: CCRF-CEM leukemia
# MOLT-4 leukemia = tested on: MOLT-4 leukemia
# A498 renal = tested on: A498 renal
Structure (SMILES),growth (HCT-15 colon),growth (HT29 colon),growth (SNB-75 CNS),growth (SNB-19 CNS),growth (U251 CNS),growth (PC-3 prostate),growth (SK-MEL-5 melanoma),growth (UACC-62 melanoma),growth (LOX IMVI melanoma),growth (SK-MEL-28 melanoma),growth (SK-MEL-2 melanoma),growth (EKVX NSCLC),growth (SN12C renal),growth (UO-31 renal),growth (TK-10 renal),growth (ACHN renal),growth (CAKI-1 renal),growth (CCRF-CEM leukemia),growth (MOLT-4 leukemia),growth (A498 renal)
CCCCCCCC/C=C\CCCCCCCCOc1ccc(CC(=O)NCC[N+](C)(C)C)cc1,60.4%,24.5%,34.6%,13.4%,16.9%,4.88% (active),87.3%,61.3%,83.2%,91.7%,101%,87.8%,50%,92.8%,24.6%,60.8%,44.6%,54.6%,75.1%,–
COc1cc(C(=O)/C=C/c2c(-c3cccs3)nc3ccccn23)cc(OC)c1OC,-7.46% (active),-25.8% (active),-4.3% (active),14.2%,1.5% (active),7.19% (active),-24.1% (active),-33.1% (active),-1.66% (active),8.11% (active),10.7%,4.84% (active),4.93% (active),10.7%,0.55% (active),-23.4% (active),-5.58% (active),12.3%,-0.559% (active),–
CC(/C=C1\SC(=S)N(CC(=O)NC(Cc2c[nH]c3ccccc23)C(=O)O)C1=O)=C\c1ccccc1 (stereo not drawn),103%,110%,87.2%,98.8%,105%,97.6%,96.4%,88.3%,92.9%,105%,110%,98.5%,95%,63.9%,122%,96.5%,87%,104%,104%,–
CCOC(=O)c1n[nH]n2c1nc(=O)c1cnn(C)c12,105%,107%,103%,102%,100%,97.7%,105%,106%,103%,113%,99.6%,102%,105%,84.4%,97.6%,–,103%,95.6%,99.7%,110%
C#Cc1cccc(Nc2nc3ccc([N+](=O)[O-])cc3nc2Nc2cccc(C#C)c2)c1,-69.4% (active),-75.9% (active),-91.9% (active),-19.2% (active),-91.1% (active),-41.9% (active),-88.9% (active),-39.3% (active),-93.2% (active),-69.4% (active),-53.8% (active),-12% (active),-39.1% (active),-84.1% (active),-34.4% (active),–,-25.8% (active),-33.9% (active),–,-20.3% (active)
COc1cccc(/C=C/C(=O)c2cc3c(N)c(C(=O)Nc4cccc(Cl)c4C)sc3nc2C)c1,-57.4% (active),-80.7% (active),-1.75% (active),-35.7% (active),-78.4% (active),13.9%,-31.3% (active),1.73% (active),-64.2% (active),16.3%,-17.3% (active),39.8%,-22.7% (active),-43.4% (active),-18% (active),–,-47.4% (active),7.19% (active),14.3%,-13.2% (active)
CCn1cc(C2=C(c3cn(C)c4ncccc34)C(=O)NC2=O)c2cccnc21,67.6%,72.4%,-10.8% (active),87.7%,76.7%,66%,86.3%,70%,66.5%,90.7%,84.8%,54.6%,68.5%,50%,69.4%,–,61.6%,65.8%,81.9%,-2.35% (active)
COc1ccc(-c2cc(C(=O)N3N=C(c4ccc(N)cc4)CC3c3ccccc3)c3ccccc3n2)cc1 (stereo not drawn),24.6%,10.3%,-1.79% (active),47.8%,36.9%,32.5%,36.2%,40.3%,39.7%,53.1%,39.8%,70.8%,51.7%,45.5%,58.4%,–,24.5%,25.6%,35.2%,29.1%
CCN1C(=O)N(CC)C2C1NN=c1s/c(=C3\C(=O)N(CCc4ccccc4)c4ccccc43)c(=O)n12 (stereo not drawn),10.7%,0.473% (active),-4.86% (active),23.3%,14.5%,20.5%,7.69% (active),28.1%,10.9%,43.6%,54.7%,43.6%,17.8%,45.4%,64.1%,25.5%,27.7%,5.65% (active),10.3%,–
CN(C)c1ccc(/C=C/C(=O)c2ccccc2)cc1,62.1%,62.5%,100%,90.4%,69.3%,71.6%,89.3%,93.1%,78.3%,96.8%,93.5%,97.9%,84.8%,67.5%,74.5%,–,97.1%,66.1%,76.3%,74%
C#CC#CC#CC#CC#CC#CC#CC#CC[C@H]1OC[C@H](COC(=O)O[C@@H](C(=O)O[C@H]2C[C@@]3(O)[C@@H](OC(=O)c4ccccc4)[C@@H]4[C@]5(OC(C)=O)CO[C@@H]5C[C@H](O)[C@@]4(C)C(=O)[C@H](OC(C)=O)C(=C2C)C3(C)C)[C@@H](NC(=O)c2ccccc2)c2ccccc2)O1,99.5%,8.74% (active),37.6%,50.3%,37.8%,32.7%,60.5%,46.2%,39.7%,52.1%,73.9%,74.5%,46.5%,100%,102%,87.6%,77.1%,26.7%,43.3%,–
CCN(CC)c1ccc(N2C(=O)/C(=C/c3cccs3)SC2=S)cc1,102%,101%,93.9%,94.6%,89.1%,64.1%,93.8%,80.8%,88.8%,97.6%,110%,92.2%,91.5%,73.3%,92.9%,–,89.7%,83%,97.9%,71.1%
COc1ccc(C2C3=C(COC3=O)N(CCO)c3cc4c(cc32)OCCO4)cc1OC (stereo not drawn),31.3%,4.76% (active),-8.37% (active),37.4%,26.4%,23.8%,21%,18.1%,42.1%,48.7%,55.3%,56.5%,42%,66.2%,65.1%,–,49.5%,21.1%,55.3%,-5.71% (active)
COc1cccc(NC(=O)c2cccc(C3CCc4c(cc(OC)c(OC)c4OC)O3)c2)c1 (stereo not drawn),63.2%,71.9%,85.6%,74.1%,75.5%,28.9%,36.4%,40.6%,59.9%,81.5%,65.5%,69.1%,55.2%,34.5%,74.5%,66.8%,80.3%,22.1%,7.7% (active),–
Cc1ccc2[nH]c(=O)c3c(c2c1)OC(N)=C(C#N)C31C(=O)c2cccc3cccc1c23 (stereo not drawn),105%,95.6%,84.4%,97.1%,95.2%,89.3%,94.3%,88.9%,93.5%,98.7%,110%,102%,97.8%,77.7%,123%,95.5%,90.9%,95.3%,88.1%,–
O=C(O)c1cccc(N/C=C/C(=O)c2cc3cc(Br)ccc3oc2=O)c1,93.2%,108%,83.7%,94%,96.9%,93.8%,97.7%,94.2%,97.9%,104%,119%,102%,94.1%,74.9%,119%,102%,86.3%,101%,113%,–
